Assay [1] has as its target human Dopamine Receptor D4.4 (DRD4.4), DRD4 (gene 1815) (UniProt P21917). Put plainly: NVS_GPCR_hDRD4.4: NovaScreen (NVS) G Protein-Coupled Receptor Assay for human Dopamine Receptor D4.4 (DRD4.4) (AID 2283264). Put shortly:
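Filter-binding assay with a tritiated or iodinated ligand, cell-free receptor prepared from CHO, 1 hour. Loss of bound radioactivity versus DMSO; single 25 uM duplicate screen, then concentration-response for actives.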

Assay [2] concerns the target Beta-2 adrenergic receptor (Homo sapiens) (UniProt P07550). Put plainly: NVS_GPCR_hAdrb2: NovaScreen (NVS) G Protein-Coupled Receptor Assay for human Adrenergic, Beta 2 Receptor (Adrb2) (AID 2283261). Put shortly:
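Compounds screened in duplicate at 25 uM, then actives in concentration series. Human beta-2 receptor from CHO material, cell-free; radioligand displacement after 1 h measured by filtration and scintillation against DMSO baseline.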

The target in assay [3] is human Adrenergic, Beta 1 Receptor (Adrb1), ADRB1 (gene 153) (UniProt P08588). As to the kind of experiment: NVS_GPCR_hAdrb1: NovaScreen (NVS) G Protein-Coupled Receptor Assay for human Adrenergic, Beta 1 Receptor (Adrb1) (AID 2283258). The method, boiled down: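 Membranes/protein extracted from human neuroepithelioma cells, radioligand competition binding read by filtration and scintillation 2 h post-dose. Single 25 uM duplicate screen, then concentration-response follow-up; DMSO as negative control.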
Sequence of human Adrenergic, Beta 1 Receptor (Adrb1), ADRB1 (gene 153) (P08588 whole entry, looked up): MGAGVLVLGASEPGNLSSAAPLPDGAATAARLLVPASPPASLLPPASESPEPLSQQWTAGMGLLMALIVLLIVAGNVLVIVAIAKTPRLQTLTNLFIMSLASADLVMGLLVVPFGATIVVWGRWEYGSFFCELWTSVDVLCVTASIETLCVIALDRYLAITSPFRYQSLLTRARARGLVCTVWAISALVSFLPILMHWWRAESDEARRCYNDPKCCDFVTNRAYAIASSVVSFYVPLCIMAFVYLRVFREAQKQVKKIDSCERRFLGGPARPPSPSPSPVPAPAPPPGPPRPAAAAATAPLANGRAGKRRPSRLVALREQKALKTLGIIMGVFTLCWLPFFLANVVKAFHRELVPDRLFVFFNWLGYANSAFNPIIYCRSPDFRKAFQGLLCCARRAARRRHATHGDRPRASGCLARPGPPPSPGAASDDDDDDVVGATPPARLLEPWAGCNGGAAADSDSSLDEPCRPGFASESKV

The target of assay [4] is D(1A) dopamine receptor (Homo sapiens) (UniProt P21728). Put plainly: NVS_GPCR_hDRD1: NovaScreen (NVS) G Protein-Coupled Receptor Assay for human Dopamine Receptor D1 (DRD1) (AID 2283269). The method, boiled down:
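Extracted HEK293 DRD1 is incubated 1 h with compound and a tritiated or iodinated radioligand, then filtered and counted. Screening runs 25 uM in duplicate with on-plate positive and negative controls.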

Assay [5] concerns the target human Serotonin, 5-Hydroxytryptamine Receptor 7 (5HT7), HTR7 (gene 3363) (UniProt P34969). As to the kind of experiment: NVS_GPCR_h5HT7: NovaScreen (NVS) G Protein-Coupled Receptor Assay for human Serotonin, 5-Hydroxytryptamine Receptor 7 (5HT7) (AID 2283255).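 Also: hits reduce specific radioligand binding relative to DMSO.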 The method, boiled down: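 Filter-bound radioactivity counted after 1 h, with loss of specific radioligand binding fitted against DMSO. Membrane protein came from CHO cells expressing human 5HT7. Chemicals were tested first at 25 uM in duplicate, then in concentration series if active.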

For assay [6], the target named is human Adenosine A1 Receptor (AdoRA1), ADORA1 (gene 134) (UniProt P30542). Put plainly: NVS_GPCR_hAdoRA1: NovaScreen (NVS) G Protein-Coupled Receptor Assay for human Adenosine A1 Receptor (AdoRA1) (AID 2283254). The method, boiled down:
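Each chemical is first tested twice at 25 uM, actives later in dilution series, against a radioligand bound to human cortex membranes; after 1 h, filter-retained counts are compared with DMSO controls, lower signal indicating displacement.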

Assay [7] addresses Muscarinic acetylcholine receptor M1 (Homo sapiens) (UniProt P11229). As to the kind of experiment: NVS_GPCR_hM1: NovaScreen (NVS) G Protein-Coupled Receptor Assay for human Muscarinic, M1 Receptor (AID 2283270). Put shortly:
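Actives from a duplicate 25 uM single-point screen were retested in concentration series. Binding measured as displacement of a radioligand from CHO-derived receptor preparation, 1 h incubation, filtration and scintillation counting, analysed as signal loss against DMSO.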

The target in assay [8] is Muscarinic acetylcholine receptor M3 (Homo sapiens) (UniProt P20309). As to the kind of experiment: NVS_GPCR_hM3: NovaScreen (NVS) G Protein-Coupled Receptor Assay for human Muscarinic, M3 Receptor (AID 2283272). Put shortly: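 Radioligand displacement binding on human M3 receptor in CHO-derived membranes, 1 h incubation, filter-based scintillation counting. Primary screen in duplicate at 25 uM; actives followed up in concentration series; loss of signal versus DMSO.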

Assay [9] has as its target Muscarinic acetylcholine receptor M2 (Homo sapiens) (UniProt P08172). As to the kind of experiment: NVS_GPCR_hM2: NovaScreen (NVS) G Protein-Coupled Receptor Assay for human Muscarinic, M2 Receptor (AID 2283273). The method, boiled down:
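Radioligand competition binding, cell-free, receptor from CHO; 1 h incubation; scintillation detection. Primary testing at 25 uM in duplicate.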

Assay [10] addresses human Muscarinic, M4 Receptor, CHRM4 (gene 1132) (UniProt P08173). As to the kind of experiment: NVS_GPCR_hM4: NovaScreen (NVS) G Protein-Coupled Receptor Assay for human Muscarinic, M4 Receptor (AID 2283274). The method, boiled down:
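Filter-based scintillation counting of radioligand bound to CHO-expressed human M4 preparations after 1 h; loss of signal fitted versus DMSO. Initial duplicate testing at 25 uM, concentration-response follow-up for actives.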

Assay [11] addresses human Adrenergic, Alpha 2A Receptor (Adra2A), ADRA2A (gene 150) (UniProt P08913). As to the kind of experiment: NVS_GPCR_hAdra2A: NovaScreen (NVS) G Protein-Coupled Receptor Assay for human Adrenergic, Alpha 2A Receptor (Adra2A) (AID 2283257). The method, boiled down:
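Displacement of a specific radioligand from HT29 membrane protein was counted by filter scintillation after 1 h. Compounds were screened in duplicate at 25 uM, and actives were retested in concentration series. Fitting was positive-direction against DMSO.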

Assay [12] deals with human Adrenergic, Alpha 2c Receptor (Adra2C), ADRA2C (gene 152) (UniProt P18825). As to the kind of experiment: NVS_GPCR_hAdra2C: NovaScreen (NVS) G Protein-Coupled Receptor Assay for human Adrenergic, Alpha 2c Receptor (Adra2C) (AID 2283259). Put shortly:
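Screened first in duplicate at 25 uM, with actives then run as concentration series. Membranes from Sf9 cells were exposed for 1 h, and displacement of radioligand was counted after filtration, using DMSO as baseline.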

Assay [13] deals with human Adrenergic, Beta 3 Receptor (Adrb3), ADRB3 (gene 155) (UniProt P13945). As to the kind of experiment: NVS_GPCR_hAdrb3: NovaScreen (NVS) G Protein-Coupled Receptor Assay for human Adrenergic, Beta 3 Receptor (Adrb3) (AID 2283262). The method, boiled down:
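A cell-free filter binding assay read by scintillation counting, with displacement of a specific radioligand measured after 1 hour. The receptor source was SK-N-MC extracts (cells pretreated with isoproterenol and 8-bromo-cAMP). Compounds were first tested at 25 uM in duplicate and then in concentration series.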

In assay [14] the target is human Dopamine Receptor D2 (DRD2), DRD2 (gene 1813) (UniProt P14416). As to the kind of experiment: NVS_GPCR_hDRD2s: NovaScreen (NVS) G Protein-Coupled Receptor Assay for human Dopamine Receptor D2 (DRD2) (AID 2283266). The method, boiled down:
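Test compound (25 uM, duplicate in the primary screen; concentration series at follow-up) competed with radioligand for human DRD2 in CHO-derived membrane protein. Filter-based scintillation counting was done 1.5 hours after dosing, with loss of signal analysed against DMSO.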

In assay [15] the target is human Histamine 1 Receptor (H1), HRH1 (gene 3269) (UniProt P35367). As to the kind of experiment: NVS_GPCR_hH1: NovaScreen (NVS) G Protein-Coupled Receptor Assay for human Histamine 1 Receptor (H1) (AID 2283268). Put shortly: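 Filter-based scintillation detection of radioligand binding to human H1, 1 h incubation; chemicals screened in duplicate at 25 uM, then concentration-response; signal loss relative to DMSO taken as activity.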

The target of assay [16] is Type-1 angiotensin II receptor (Homo sapiens) (UniProt P30556). Put plainly: NVS_GPCR_hAT1: NovaScreen (NVS) G Protein-Coupled Receptor Assay for human Angiotensin II receptor type 1 (AT1) (AID 2283263). The method, boiled down: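 Hits from a 25 uM duplicate screen (threshold e.g. 30% inhibition) were run in concentration-response with 50 uM top concentration. Displacement of specific radioligand from KAN-TS membrane preparations measured after 3 h by filter scintillation, DMSO as baseline.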

Records with an inconclusive call do not appear. Activity calls are given as the source filed them. The calls were made as follows: active = hit-call score of the fitted dose curve at least 0.9, where 1 is the maximum; inconclusive = response in the unintended direction; inactive = score below 0.9.

Sequence of Muscarinic acetylcholine receptor M1 (Homo sapiens) (P11229 whole entry, looked up): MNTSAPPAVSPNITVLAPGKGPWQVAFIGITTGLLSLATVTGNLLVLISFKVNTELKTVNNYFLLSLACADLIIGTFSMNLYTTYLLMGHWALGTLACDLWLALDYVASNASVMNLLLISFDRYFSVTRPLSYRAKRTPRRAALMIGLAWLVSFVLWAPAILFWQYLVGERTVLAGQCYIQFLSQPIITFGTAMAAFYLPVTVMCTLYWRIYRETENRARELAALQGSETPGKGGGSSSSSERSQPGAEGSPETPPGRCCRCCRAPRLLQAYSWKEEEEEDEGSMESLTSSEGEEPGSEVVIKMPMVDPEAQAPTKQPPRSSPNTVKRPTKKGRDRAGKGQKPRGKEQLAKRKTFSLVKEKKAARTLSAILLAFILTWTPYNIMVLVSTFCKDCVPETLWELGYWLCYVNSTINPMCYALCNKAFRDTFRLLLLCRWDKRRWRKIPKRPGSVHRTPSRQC
Sequence of human Serotonin, 5-Hydroxytryptamine Receptor 7 (5HT7), HTR7 (gene 3363) (P34969 whole entry, looked up): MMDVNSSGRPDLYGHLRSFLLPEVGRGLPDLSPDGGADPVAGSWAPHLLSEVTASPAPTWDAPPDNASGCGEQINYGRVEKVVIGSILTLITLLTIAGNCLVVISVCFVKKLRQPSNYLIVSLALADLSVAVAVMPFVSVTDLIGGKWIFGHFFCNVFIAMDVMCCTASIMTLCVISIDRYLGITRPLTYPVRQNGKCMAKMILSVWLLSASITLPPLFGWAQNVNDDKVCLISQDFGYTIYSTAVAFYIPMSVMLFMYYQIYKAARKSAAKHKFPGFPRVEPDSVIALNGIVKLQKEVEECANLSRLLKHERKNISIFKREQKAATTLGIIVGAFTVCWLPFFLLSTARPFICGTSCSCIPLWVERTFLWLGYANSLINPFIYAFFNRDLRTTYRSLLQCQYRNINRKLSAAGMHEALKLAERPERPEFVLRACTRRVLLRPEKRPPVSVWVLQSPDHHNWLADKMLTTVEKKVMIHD
Sequence of D(1A) dopamine receptor (Homo sapiens) (P21728 whole entry, looked up): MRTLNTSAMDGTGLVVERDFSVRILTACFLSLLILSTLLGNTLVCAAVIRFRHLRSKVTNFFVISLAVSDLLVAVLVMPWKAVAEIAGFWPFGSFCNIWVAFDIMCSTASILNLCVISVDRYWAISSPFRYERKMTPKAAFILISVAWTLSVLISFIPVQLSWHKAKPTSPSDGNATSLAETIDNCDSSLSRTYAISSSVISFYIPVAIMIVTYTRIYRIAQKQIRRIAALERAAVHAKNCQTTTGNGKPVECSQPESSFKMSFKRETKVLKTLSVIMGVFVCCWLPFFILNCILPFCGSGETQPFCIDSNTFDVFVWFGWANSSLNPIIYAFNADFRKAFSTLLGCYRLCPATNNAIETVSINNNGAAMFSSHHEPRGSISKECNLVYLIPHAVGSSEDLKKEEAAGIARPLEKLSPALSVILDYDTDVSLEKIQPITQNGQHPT
Sequence of human Muscarinic, M4 Receptor, CHRM4 (gene 1132) (P08173 whole entry, looked up): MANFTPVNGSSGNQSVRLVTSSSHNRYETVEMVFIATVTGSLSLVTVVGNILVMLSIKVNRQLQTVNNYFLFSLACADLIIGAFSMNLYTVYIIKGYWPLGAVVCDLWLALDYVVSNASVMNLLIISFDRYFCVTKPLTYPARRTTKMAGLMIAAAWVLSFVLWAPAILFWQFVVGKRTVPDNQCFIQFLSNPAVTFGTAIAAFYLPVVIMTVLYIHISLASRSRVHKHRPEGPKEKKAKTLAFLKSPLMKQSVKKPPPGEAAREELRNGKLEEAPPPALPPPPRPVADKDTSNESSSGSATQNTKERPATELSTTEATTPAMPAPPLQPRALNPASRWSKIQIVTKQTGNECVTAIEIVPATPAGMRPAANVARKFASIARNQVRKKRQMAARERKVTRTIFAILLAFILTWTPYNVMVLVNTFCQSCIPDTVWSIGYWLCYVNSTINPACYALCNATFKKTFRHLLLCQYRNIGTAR
Sequence of human Adrenergic, Beta 3 Receptor (Adrb3), ADRB3 (gene 155) (P13945 whole entry, looked up): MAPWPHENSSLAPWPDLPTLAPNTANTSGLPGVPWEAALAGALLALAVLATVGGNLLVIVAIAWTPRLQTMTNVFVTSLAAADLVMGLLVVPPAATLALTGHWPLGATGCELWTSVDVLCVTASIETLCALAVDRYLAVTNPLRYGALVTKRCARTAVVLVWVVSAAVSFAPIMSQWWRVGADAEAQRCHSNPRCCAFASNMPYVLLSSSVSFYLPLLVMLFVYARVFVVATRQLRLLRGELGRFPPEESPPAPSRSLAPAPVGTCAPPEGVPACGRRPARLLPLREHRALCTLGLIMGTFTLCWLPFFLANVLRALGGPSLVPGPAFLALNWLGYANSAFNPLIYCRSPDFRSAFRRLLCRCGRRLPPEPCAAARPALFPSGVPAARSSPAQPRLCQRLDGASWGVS
Sequence of human Dopamine Receptor D2 (DRD2), DRD2 (gene 1813) (P14416 whole entry, looked up): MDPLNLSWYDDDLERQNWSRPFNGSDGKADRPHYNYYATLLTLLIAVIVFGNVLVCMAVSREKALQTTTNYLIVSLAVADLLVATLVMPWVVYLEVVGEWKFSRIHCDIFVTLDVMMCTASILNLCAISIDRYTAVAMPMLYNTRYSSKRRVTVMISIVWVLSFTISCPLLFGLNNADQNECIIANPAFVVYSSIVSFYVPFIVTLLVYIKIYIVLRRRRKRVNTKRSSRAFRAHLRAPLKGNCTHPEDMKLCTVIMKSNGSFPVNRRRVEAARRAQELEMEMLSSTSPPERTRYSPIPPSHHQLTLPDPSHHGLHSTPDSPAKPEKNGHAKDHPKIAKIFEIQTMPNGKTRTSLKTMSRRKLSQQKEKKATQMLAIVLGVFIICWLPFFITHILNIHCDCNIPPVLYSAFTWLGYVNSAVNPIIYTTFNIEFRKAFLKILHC
Sequence of human Adrenergic, Alpha 2c Receptor (Adra2C), ADRA2C (gene 152) (P18825 whole entry, looked up): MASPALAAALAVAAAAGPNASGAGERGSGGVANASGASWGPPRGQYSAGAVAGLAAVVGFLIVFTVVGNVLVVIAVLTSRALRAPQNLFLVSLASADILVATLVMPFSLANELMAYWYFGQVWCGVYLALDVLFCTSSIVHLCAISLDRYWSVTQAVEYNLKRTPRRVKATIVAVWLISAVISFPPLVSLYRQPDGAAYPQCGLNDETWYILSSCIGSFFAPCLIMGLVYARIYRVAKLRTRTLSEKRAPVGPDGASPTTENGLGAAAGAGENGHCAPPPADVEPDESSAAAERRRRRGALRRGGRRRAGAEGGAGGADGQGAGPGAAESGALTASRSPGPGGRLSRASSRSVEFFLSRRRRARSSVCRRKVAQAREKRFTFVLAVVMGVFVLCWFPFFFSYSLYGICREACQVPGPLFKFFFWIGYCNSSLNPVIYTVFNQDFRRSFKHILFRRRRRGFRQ
Sequence of Beta-2 adrenergic receptor (Homo sapiens) (P07550 whole entry, looked up): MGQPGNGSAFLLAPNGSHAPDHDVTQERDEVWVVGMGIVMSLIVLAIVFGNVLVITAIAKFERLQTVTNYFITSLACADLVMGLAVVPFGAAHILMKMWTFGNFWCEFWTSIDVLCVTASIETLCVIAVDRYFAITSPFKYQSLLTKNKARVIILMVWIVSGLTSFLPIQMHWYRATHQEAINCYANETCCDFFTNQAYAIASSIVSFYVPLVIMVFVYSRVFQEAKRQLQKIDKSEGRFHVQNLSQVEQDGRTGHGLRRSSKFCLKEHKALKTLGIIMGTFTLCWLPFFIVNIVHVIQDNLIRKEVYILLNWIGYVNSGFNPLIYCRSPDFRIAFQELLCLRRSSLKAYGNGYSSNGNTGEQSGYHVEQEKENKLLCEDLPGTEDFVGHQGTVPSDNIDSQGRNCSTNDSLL
Sequence of human Adrenergic, Alpha 2A Receptor (Adra2A), ADRA2A (gene 150) (P08913 whole entry, looked up): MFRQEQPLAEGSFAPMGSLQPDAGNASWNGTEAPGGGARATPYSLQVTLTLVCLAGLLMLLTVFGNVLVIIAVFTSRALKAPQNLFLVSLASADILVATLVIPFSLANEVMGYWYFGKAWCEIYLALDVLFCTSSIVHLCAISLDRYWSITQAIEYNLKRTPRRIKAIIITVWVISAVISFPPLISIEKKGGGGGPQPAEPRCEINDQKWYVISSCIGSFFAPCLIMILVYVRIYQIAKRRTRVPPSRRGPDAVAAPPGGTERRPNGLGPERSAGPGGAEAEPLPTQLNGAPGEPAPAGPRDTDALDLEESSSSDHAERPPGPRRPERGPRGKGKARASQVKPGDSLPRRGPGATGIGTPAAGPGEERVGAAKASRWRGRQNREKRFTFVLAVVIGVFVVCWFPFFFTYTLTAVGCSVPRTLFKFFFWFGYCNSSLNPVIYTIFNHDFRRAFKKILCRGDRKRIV
Sequence of human Dopamine Receptor D4.4 (DRD4.4), DRD4 (gene 1815) (P21917 whole entry, looked up): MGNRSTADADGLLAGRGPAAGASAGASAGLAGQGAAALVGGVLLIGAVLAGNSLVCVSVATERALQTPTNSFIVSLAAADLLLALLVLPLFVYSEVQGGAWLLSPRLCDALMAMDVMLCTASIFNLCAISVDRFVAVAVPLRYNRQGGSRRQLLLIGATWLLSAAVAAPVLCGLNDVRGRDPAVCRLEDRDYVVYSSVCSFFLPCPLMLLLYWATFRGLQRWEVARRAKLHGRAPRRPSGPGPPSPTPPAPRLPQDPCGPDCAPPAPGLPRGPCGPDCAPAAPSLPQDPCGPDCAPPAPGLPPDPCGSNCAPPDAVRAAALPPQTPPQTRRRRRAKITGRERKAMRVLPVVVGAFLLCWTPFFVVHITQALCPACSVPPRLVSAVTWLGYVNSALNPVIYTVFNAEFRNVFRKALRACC

As usually defined, the AC50 is the concentration giving half of the maximal activity seen. Consider `Cc1cc(N=Nc2ccccc2C)ccc1N`, for which the half-maximal activity concentration (AC50) in assay [1] was 25 µM (active).
As for `c1ccc2c(c1)-c1cccc3cccc-2c13`, in assay [2], the call was inactive.
`O=[N+]([O-])c1ccc(Oc2ccc(Cl)cc2Cl)cc1`: the outcome in assay [3] and in assay [4] was inactive.
As to `CCCCCCCCOC(=O)c1ccc(C(=O)OCCCCCCCC)c(C(=O)OCCCCCCCC)c1`, the call in assay [5] and in [3] was inactive.
For the compound `COP(=S)(OC)SCN1C(=O)c2ccccc2C1=O`, the AC50 is 13.7 µM (active) in assay [6] and 16.8 µM (active) in assay [4].
For the compound `O=C(Oc1ccc(Br)cc1)N1CCN2CCC1CC2`, the AC50 was 12.5 µM (active) in assay [7], 19.4 µM (active) in [8], 16.8 µM (active) in assay [9] and 15.3 µM (active) in assay [10].
Consider `CCOC(=O)[C@]1(c2ccccc2)Oc2ccccc2[C@@H]1N`, for which the AC50 in assay [5] is 0.0948 µM (active); in [11], 6.2 µM (active); in assay [3], 1.41 µM (active); in assay [12], 0.611 µM (active); in assay [2] it was 16.8 µM (active); in assay [13], 4.96 µM (active). The concentration at half-maximal activity (AC50) was 0.0481 µM (active) in [1]; 0.0323 µM (active) in assay [14]; 0.471 µM (active) in [15]; 2.66 µM (active) in assay [4]; 6.04 µM (active) in assay [7]; 13.3 µM (active) in assay [8]. Further, the figures for the concentration at half-maximal activity (AC50) in assay [9] and in assay [10] were 3.28 µM (active) and 13.3 µM (active), respectively.
`CCCCCCCCn1sccc1=O`: the AC50 in assay [5] was 17.9 µM (active); in assay [3], 12.2 µM (active); in assay [12] it was 6.02 µM (active); in assay [16], 10.9 µM (active); in assay [14] it was 26 µM (active); in assay [4], 1.32 µM (active). The result in [11] was inactive.
On to `O=C(N[C@H](c1ccccc1)[C@@H]1CN2CCC1CC2)c1c(Cl)ccc(C(F)(F)F)c1Cl`, for which the concentration at half-maximal activity (AC50) in [5] is 28.5 µM (active); in [3] it was 37.5 µM (active); in [4], 37.5 µM (active). Besides, the compound was classed as inactive in assay [13], in assay [7] and in [10].

The values are drawn from PubChem BioAssay (EPA / NIEHS).
